# In PubChem BioAssay AID651768 (National Center for Advancing Translational Sciences (NCATS), 2012):
# The campaign covered roughly 360,000 compounds. About 1,700 (0.47%) were called active. Where a call stands in place of a potency, no number is given. About 2% were inconclusive and are not listed. Calls follow the shape of the dose curve; as a rule, active = well fitted inhibition curve with a large enough effect; inconclusive = small, poorly fitted or top-dose-only effect; inactive = no such curve, though single readings can be large or run the other way. The sample as a whole holds a higher share of actives than the screen did.
# Target: Bifunctional 3'-5' exonuclease/ATP-dependent helicase WRN (Homo sapiens) (UniProt Q14191)
# Assay: qHTS for Inhibitors of WRN Helicase; also: nearly all actives have a fitted effect of over 55% in size
# Details: WRN helicase unwinding, fluorescent forked duplex, kinetic; series mostly up to 114 µM
# Excerpt: Inhibition of DNA repair is proposed as a strategy for combating cancer. Synthetic lethality is an approach that exploits preexisting DNA repair deficiencies in certain tumors to develop inhibitors of DNA repair pathways that compensate for the tumor-associated DNA repair deficiency. Because helicases play critical roles in the DNA damage response and in DNA repair, particularly in actively dividing and replicating cells, characterization of synthetic lethal relationships of DNA helicases may be of value in developing improved anticancer treatment strategies; moreover, small molecules that specifically target a given DNA helicase may be useful for understanding its role in cellular nucleic acid metabolism. The goal of this project is to identify small molecule, non-covalent chemical inhibitors of the Werner syndrome (WS) helicase (WRN), which plays an important role in cell proliferation, the replication stress response, and DNA repair. […] The WRN gene product that is defective in the chromosomal instability disorder has DNA helicase and exonuclease activities and interacts with a number of nuclear proteins to maintain genomic stability. We will employ an optimized high-throughput screening assay that utilizes a fluorescence intensity modulation scheme with a fluorophore and quencher positioned near one another within a duplex deoxyoligonucleotide that contains a single forked structure. After a high-throughput screen of the ~350,000-member Molecular Libraries Small Molecule Repository (MLSMR) collection, followed by data analysis and hit selection, a panel of confirmatory, as well as secondary and ternary, assays will be employed to identify high-confidence WRN inhibitors. Structure-activity relationships will be investigated for the top candidate inhibitor series through medchem expansion. These are the results of the primary screening campaign against the MLSMR. NIH Chemical Genomics Center [NCGC] NIH Molecular Libraries Probe Centers Network [MLPCN] MLPCN Grant: MH096530 Assay Submitter (PI): Robert Brosh, National Institute of Aging
# Three muL of reagents (buffer in columns 3 and 4 as negative controls; WRN at 20 nM final concentration in columns 1 and 2 as positive controls; columns 5-48 as test reactions) will be dispensed into a 1536-well Greiner black plate via solenoid-valve based nanoliter dispensers. Compounds (23 nL each in columns 5-48) and control (23 nL each in column 2 as dose-response) will be transferred via a Kalypsys pintool equipped with a 1536-pin array. Plates will be incubated for 15 min at room temperature, and then 1 µL of substrate (100 nM forked duplex oligonucleotide and 2 mM ATP final concentrations) will be added to start reaction, and plate will be transferred into a ViewLux high-throughput CCD imager where reaction progress is measured in kinetic mode using standard red-fluorescence optics (excitation filter 525 nm, emission filter 598 nm).
# Potency is read from the fitted curve at half-maximal effect.
# Sequence of Bifunctional 3'-5' exonuclease/ATP-dependent helicase WRN (Homo sapiens) (Q14191 whole entry, looked up): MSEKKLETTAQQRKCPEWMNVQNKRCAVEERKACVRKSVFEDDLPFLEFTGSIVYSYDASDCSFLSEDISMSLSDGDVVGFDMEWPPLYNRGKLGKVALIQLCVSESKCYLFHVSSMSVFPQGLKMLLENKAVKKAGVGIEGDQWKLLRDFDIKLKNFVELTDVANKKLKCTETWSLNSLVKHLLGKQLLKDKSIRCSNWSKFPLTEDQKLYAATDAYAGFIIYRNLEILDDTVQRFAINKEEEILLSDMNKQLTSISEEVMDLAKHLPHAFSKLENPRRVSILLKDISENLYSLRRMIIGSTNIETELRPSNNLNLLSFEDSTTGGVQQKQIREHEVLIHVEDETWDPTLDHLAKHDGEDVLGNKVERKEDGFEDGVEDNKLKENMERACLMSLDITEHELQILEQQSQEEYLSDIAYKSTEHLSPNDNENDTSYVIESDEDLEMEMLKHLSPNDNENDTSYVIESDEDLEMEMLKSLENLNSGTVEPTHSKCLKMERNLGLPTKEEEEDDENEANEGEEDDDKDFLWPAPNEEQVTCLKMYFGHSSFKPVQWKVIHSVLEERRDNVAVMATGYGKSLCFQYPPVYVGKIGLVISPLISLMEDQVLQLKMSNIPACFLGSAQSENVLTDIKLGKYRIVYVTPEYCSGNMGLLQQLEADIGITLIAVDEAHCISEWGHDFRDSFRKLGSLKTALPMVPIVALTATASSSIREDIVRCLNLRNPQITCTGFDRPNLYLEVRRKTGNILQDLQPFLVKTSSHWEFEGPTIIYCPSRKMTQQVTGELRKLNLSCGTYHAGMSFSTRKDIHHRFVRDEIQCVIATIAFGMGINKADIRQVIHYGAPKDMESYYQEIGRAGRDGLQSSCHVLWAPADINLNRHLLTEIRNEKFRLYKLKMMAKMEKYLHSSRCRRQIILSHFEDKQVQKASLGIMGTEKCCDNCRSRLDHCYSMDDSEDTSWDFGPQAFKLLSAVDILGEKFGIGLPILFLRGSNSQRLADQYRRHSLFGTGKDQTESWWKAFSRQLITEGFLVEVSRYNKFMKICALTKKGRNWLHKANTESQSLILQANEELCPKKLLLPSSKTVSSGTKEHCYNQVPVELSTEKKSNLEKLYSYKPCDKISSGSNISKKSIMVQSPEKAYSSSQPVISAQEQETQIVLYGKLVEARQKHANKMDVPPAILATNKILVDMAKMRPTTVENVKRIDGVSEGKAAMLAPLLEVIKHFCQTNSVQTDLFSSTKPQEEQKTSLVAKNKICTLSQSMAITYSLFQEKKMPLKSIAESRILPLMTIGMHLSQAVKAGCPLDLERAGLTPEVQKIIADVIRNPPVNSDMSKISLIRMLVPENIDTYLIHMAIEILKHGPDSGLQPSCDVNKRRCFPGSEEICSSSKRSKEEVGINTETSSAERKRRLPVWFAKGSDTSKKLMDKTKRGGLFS
row,SMILES,Potency
1,Cc1ccc(S(=O)(=O)NC[C@H]2O[C@@H](n3cnc4c(N)ncnc43)[C@H](O)[C@@H]2O)s1,inactive
2,Cc1c(C(=O)NCCN(C)C)oc2ccc(S(=O)(=O)N3CCCC3)cc12,inactive
3,CCOC(=O)c1[nH]c2ccc(OC)cc2c1NC(=O)N1CCOCC1,inactive
4,O=C(Nc1ccc(S(=O)(=O)N2CCOCC2)cc1)C1CCN(S(=O)(=O)c2ccc(Cl)cc2)CC1,inactive
5,CC1CCCC(NC(=O)c2cc(-c3ccncc3)nc3ccccc23)C1C (stereo not given),inactive
6,CCOC(=O)c1sc2nc(CSCC(=O)OCc3ccc(C(=O)OC)o3)[nH]c(=O)c2c1C,inactive
7,CC1CN(/C=C/C(=O)C(F)(F)F)CC(C)O1 (stereo not given),inactive
8,CCN(CC)CCNCC(=O)Nc1ccc(Oc2ccccc2)cc1,inactive
9,C=CS(=O)c1sc(Cl)c(N2CCOCC2)c1[N+](=O)[O-] (stereo not given),31.6 µM (active)
10,O=C(c1cccnc1)N(c1cc2sc(=O)oc2c2ccccc12)S(=O)(=O)c1ccccc1,20 µM (active)
11,Cc1sc2nc(CSCC(=O)Nc3c(Cl)cccc3Cl)[nH]c(=O)c2c1C,inactive
12,S=c1[nH]nc(-c2cc(-c3ccccc3)n[nH]2)n1/N=C/c1c2ccccc2cc2ccccc12,50.1 µM (active)
13,O=C(CC1SC(N2CCOCC2)=NC1=O)Nc1ccccc1F (stereo not given),inactive
14,O=c1nc2s/c(=C\c3ccco3)c(=O)n2nc1Cc1ccccc1,35.5 µM (active)
15,Cc1cccc(C)c1NC(=O)C(c1cccc2ccccc12)n1c(=O)c(-c2ccco2)nc2ccccc21 (stereo not given),inactive
16,COc1ccc(Cn2c(=O)sc3ccccc32)cc1OC,inactive
17,CCOc1ccc(OCC)c(NC(=O)CCS(=O)(=O)c2ccc(C)cc2)c1,inactive
18,COc1cccc(/C=N/NC(=O)C(=O)N2CCCC2)c1,inactive
19,C/C(CC(O)(/C=N/O)c1ccccc1)=N\O (stereo not given),inactive
20,COc1ccc(C)cc1NC(=O)CN(C)S(=O)(=O)c1ccc2c(c1)n(C)c(=O)c(=O)n2C,inactive
21,CCN1CCC(O)(/C=C/c2ccc(C)cc2)C(C(=O)/C=C/c2ccc(C)cc2)C1 (stereo not given),14.1 µM (active)
22,O=C(c1ncn2c1c(=O)[nH]c1ccccc12)N1CCc2ccccc2C1,inactive

row,SMILES,Potency
1,COC(=O)[C@@]12C[C@@H](CC(=O)N3CCC(c4ccccc4)CC3)C(=O)N(Cc3ccccc3)C1=CCC(C)(C)C2,inactive
2,Cc1ccc(C(=O)NNC(=O)OC(C)(C)C)c(Cl)c1,inactive
3,CSc1nnc(SCc2nc3sc(C(=O)O)c(C)c3c(=O)[nH]2)s1,35.5 µM (active)
4,CCC(=O)Nc1c(C)n[nH]c1C,inactive
5,CCCCCCCNc1nc(Cl)nc(NCCO)n1,inactive
6,CCc1ccccc1NC(=O)CN(c1ccc(OC)cc1OC)S(=O)(=O)c1ccccc1[N+](=O)[O-],inactive
7,COc1cc(/C=C2/SC(=S)N(Cc3ccccc3)C2=O)cc(OC)c1O,10 µM (active)
8,O=C(N/N=C/c1ccco1)c1ccc(C(=O)N/N=C/c2ccco2)o1,39.8 µM (active)
9,COc1ccccc1NS(=O)(=O)c1ccc(C(=O)N2CCN(c3ccccc3O)CC2)cc1,inactive
10,c1ccc(CSc2nnc(-c3ccco3)c(-c3ccco3)n2)cc1,28.2 µM (active)
11,O=C(Nc1cccc([N+](=O)[O-])c1)N1CCc2ccccc2C1,inactive
12,N#Cc1ccc(OCC(=O)NC(=O)NC2CCS(=O)(=O)C2)cc1 (stereo not given),inactive
13,CC1=CC2=NC(=O)CC(C)(C(=O)N(CC(=O)NC(C)(C)C)Cc3ccccc3)N2C=C1 (stereo not given),inactive
14,CN(C)NC(=O)C(NC(=O)c1ccc(N)cc1)C12CC3CC(CC(C3)C1)C2 (stereo not given),inactive
15,O=C(CN1CCN(c2ccccc2F)CC1)c1ccc2c(c1)OCO2,inactive
16,O=c1[nH]c2ccccc2n2c(-c3ccccc3)nnc12,20 µM (active)
17,COc1ccc(Br)cc1/C=N/Nc1ccc(S(=O)(=O)Nc2ccccc2C(=O)O)cc1[N+](=O)[O-],39.8 µM (active)
18,COC(=O)[C@@]12C[C@@H](CC(=O)NCCCCc3ccccc3)C(=O)N(CCc3ccc(OC)c(OC)c3)C1=CCC(C)(C)C2,inactive
19,CCOc1ncccc1C(=O)NNC(=O)c1cccc(S(=O)(=O)Nc2ccccc2OC)c1,inactive
20,C#CCOCCOCCOCCNc1nc(N2CCN(C(=O)C([C@@H](C)CC)n3cc(C(N)COC(=O)C(F)(F)F)nn3)CC2)nc(N2CCN(C(=O)[C@H](CCCCN)n3cc(C(N)CC(C)C)nn3)CC2)n1 (stereo not given in full),inactive
21,C=CC(=O)Nc1ccc(Nc2ccnc(Nc3ccc(N4CCN(C)CC4)cc3)n2)cc1,50.1 µM (active)
22,CCCCCCc1cc2cc(-c3nnc(-c4ccccc4)o3)c(=O)oc2cc1O,56.2 µM (active)

row,SMILES,Potency
1,[O-][n+]1c2c(nn1-c1ccc(Cl)c(Cl)c1)-c1nonc1CC2,inactive
2,CC(C)C1N=C2c3ccccc3N=C(SCC(=O)c3ccc(O)c(O)c3)N2C1=O (stereo not given),17.8 µM (active)
3,CC(=O)Nc1nc(N(C)C)nc(N(C)C)n1,inactive
4,O=C(O)CSC(NC(=O)c1cccnc1)(C(F)(F)F)C(F)(F)F,inactive
5,CCOC(=O)N1CCN(C(=O)COC(=O)c2cccc(S(C)(=O)=O)c2)CC1,inactive
6,FC(F)(F)C1CCCN(c2nsc3ccccc23)C1 (stereo not given),22.4 µM (active)
7,COC(=O)c1ccc(C(NC(=O)OCc2ccccc2)/C(C)=C/[C@@H](C)C(=O)NCc2ccc(OC)c(OC)c2)cc1 (stereo not given in full),inactive
8,CC(C(=O)NC1CCS(=O)(=O)C1)N1C(=O)/C(=C/c2ccc(Cl)cc2)SC1=S (stereo not given),inactive
9,Nc1[nH]c(=S)nc2nc(-c3ccccc3)c(-c3ccccc3)nc12,inactive
10,O=C(O)CSc1ccc(S(=O)(=O)N2CCCC2)cn1,inactive
11,CC1CCCN(C(=O)c2ccc3c(c2)C(=O)N(CCC2=CCCCC2)C3=O)C1 (stereo not given),inactive
12,C#CCOCCOCCOCCNc1nc(N2CCN(C(=O)[C@H](CO)n3cc([C@@H](N)C(C)C)nn3)CC2)nc(N2CCN(C(=O)[C@H](CCC(=O)O)n3cc([C@@H](N)[C@H](C)CC)nn3)CC2)n1,inactive
13,Cc1cc(C)nc(S/C=C/C(=O)c2ccccc2)n1,inactive
14,CCN(CC)CC(=O)Nc1sc2c(c1C(=O)c1ccccc1C)CCC2,inactive
15,CCc1nc2ccc(C(=O)NCc3ccc(OC)cc3)cn2c1N(CC)Cc1cccc(Br)c1,inactive
16,CCOC(=O)N1CCN(C(=O)c2ccc(CN(c3ccc(C)c(C)c3)S(C)(=O)=O)cc2)CC1,inactive
17,CCN(CC)C(=O)C1=C(C)N(Cc2ccc(OC)cc2)C(=O)C(CC(=O)NCc2ccco2)C1 (stereo not given),inactive
18,CN(C)c1nc(Nc2ccc(Cl)c(Cl)c2)nc(N(C)C)n1,79.4 µM (active)
19,COC(=O)C1=C(C(=O)OC)[C@@H]2N(C)c3ccccc3[C@@]23C[C@@H](C(=O)OC)N(C(=O)c2ccco2)C3=N1,inactive
20,COc1ccc(OC)c(NC(=O)C2(C)CCN2C(=O)Cc2ccccc2)c1 (stereo not given),inactive
21,CCC1(c2ccccc2)NC(=O)N(CC(=O)c2ccc3c(c2)OCO3)C1=O (stereo not given),inactive
22,O=S(=O)(O)c1cc2onnc2c2ccccc12,56.2 µM (active)

row,SMILES,Potency
1,COc1ccc(S(=O)(=O)N2CCC(C(=O)OCC(=O)c3ccccc3)CC2)cc1[N+](=O)[O-],inactive
2,CCc1nnc(NC(=O)c2cc(S(=O)(=O)N3CCCCC3)ccc2C)s1,inactive
3,O=C(CSC(=S)N1CCOCC1)c1ccccc1,inactive
4,CN(Cc1c(F)cccc1Cl)S(=O)(=O)c1cccs1,inactive
5,N#CCSc1ccccc1NC(=O)CN1C(=O)NC(CCc2ccccc2)C1=O (stereo not given),inactive
6,O=C(Cn1nnc2ccccc2c1=O)NCc1ccc(Cl)cc1,inactive
7,CN1C=CC=C/C1=C1\SC(=S)N(Cc2ccccc2)C1=O,inactive
8,CCc1ccc(N(CC(=O)NCc2cccnc2)S(=O)(=O)c2ccccc2)cc1,inactive
9,O=C(CNS(=O)(=O)c1ccc(Br)s1)NCc1ccc2c(c1)OCO2,inactive
10,O=C(OC12CC3CC(CC(C3)C1)C2)c1ccc(NCc2cc(O)ccc2O)cc1,inactive
11,Cc1ccccc1-c1nc(NC(C)C)nc2cc(-c3ccccc3)sc12,inactive
12,O=C(c1ccccc1)c1cc(-c2ccccn2)c(N2CCOCC2)s1,inactive
13,CCCCCc1c(-c2ccc(OC)c(OC)c2)ncn1CCc1ccccc1OC,inactive
14,CC(=O)Nc1cncc(-c2ccccc2CO)n1,inactive
15,CN(CCOc1ccc(CC2SC(=O)NC2=O)cc1)c1ccccn1 (stereo not given),inactive
16,Cc1ccc(NC(=O)OCCNC(=O)c2ccncc2)cc1,inactive
17,C#CCOCCOCCOCCNc1nc(N2CCN(C(=O)CCCCCCCCCCNC(=O)[C@H]([C@@H](C)CC)n3cc(CCCCN=C(N)N)nn3)CC2)nc(N2CCN(C(=O)CCCCCCCCCCNC(=O)[C@H](CO)n3cc(CCCSC)nn3)CC2)n1,25.1 µM (active)
18,CC(C)OC(=O)c1ccc(NCc2cc(O)ccc2O)cc1Cl,inactive
19,OC(c1ccccc1)(c1ccccc1)C1CCN(CCCOc2ccccc2)CC1,inactive
